From ChEMBL document CHEMBL3988442, “University of Dundee, Small-Polar-MMV Screening Library” (2021) come the findings set out here.

About 13,000 (27%) of roughly 48,000 compounds showed an effect of 50% or more. The list shows a part of the results.

In the experiment the test system is Wolbachia pipientis. As to the kind of experiment: Anti-Wolbachia Cell-Based Screen. The experiment is classed as functional. More on the design: scale not given: in the data most compounds retested in dose-response had high values. The conditions noted are these: 5 µM.
For `CCN(C(C)=O)C(c1cccnc1)c1cc(C)cc(C)c1` (stereo not drawn), the “Percent Effect” value is 0.6077%.
The same measure for `CN(C)C[C@H]1OC[C@@H]2CCN(S(=O)(=O)c3ccccc3)C[C@@H]21.O=C(O)C(F)(F)F`: -5.753%.
For `Cc1cc(C2CCCN2C(=O)CN(C)Cc2ccccc2)no1` (stereo not drawn) the value was -3.366%.
As to `Fc1ccc(-c2nnc(CNC3CCc4ncnn4C3)o2)cc1` (stereo not drawn), the “Percent Effect” value is reported as -10.58%.
As to `CCN(C)CC1CCN(C(=O)Nc2ccc(C)cc2)C1` (stereo not drawn), the “Percent Effect” value is -10.96%.
Consider `CCNC(=O)[C@@H]1C[C@H](N)CN1c1cc(C(F)(F)F)nc(N2CCCC2)n1`, for which the “Percent Effect” value is recorded as -17.39%.
The same measure for `O[C@@H]1C[C@@H](c2nc(-c3ccccc3)no2)N(Cc2cccnc2)C1`: 4.417%; for `COCc1cccc(CNC(=O)CN2CCCC2c2noc(C)n2)c1` (stereo not drawn): -0.5396%.
The same measure for `O=C(O)C(F)(F)F.O=C(O)C(F)(F)F.c1cncc(C2COC3(CCN(CC4CC4)CC3)C2)c1` (stereo not drawn): 1.552%; for `Cc1cnc(N2CC[C@@H]3CN(CCC(C)C)S(=O)(=O)[C@@H]3CC2)nc1`: 7.109%; for `Cc1ncsc1-c1nnc(C2CCN(Cc3ccccc3Cl)CC2)o1`: 122.3%.
For `Cc1nnc2n1CCN(C(C)c1nnc(-c3cccs3)o1)C2` (stereo not drawn), the “Percent Effect” value was found to be 4.366%.
For `CN(C)CCN1CCOCC2(CCCN(C(=O)c3ccccn3)C2)C1.O=C(O)C(F)(F)F.O=C(O)C(F)(F)F` (stereo not drawn) the value was -9.412%; for `N#Cc1ccc(CN2CCCC3(Cc4ccccc4CNC3=O)C2)cc1` (stereo not drawn), 129.6%; for `CN(Cc1ccccc1OC(F)(F)F)C(=O)C1CCCN(C(N)=O)C1` (stereo not drawn), 15.24%.
The same measure for `Cn1ccnc1C1CCN(S(=O)(=O)c2ccc3oc(=O)[nH]c3c2)CC1`: -28.87%.
For `CC(C)(C)C(Cn1cccn1)NC(=O)c1ccco1` (stereo not drawn) the value was 126.5%.
Consider `CCOc1cccc2c1OCC(C(=O)NS(=O)(=O)Cc1ccccc1)=C2`, for which the “Percent Effect” value is recorded as -3.971%.
`O=C(Cc1cn2ccccc2n1)N1CCCC(n2cccn2)C1` (stereo not drawn): the “Percent Effect” value is 62.83%.
The same measure for `CCn1c(C2CCCN(Cc3cc(F)ccc3OC)C2)nn(C)c1=O` (stereo not drawn): -8.154%; for `CN(Cc1nnc2n1CCC2)C(=O)Cc1ccc2c(c1)OCCO2`: -1.07%; for `CC(C)c1ccc(S(=O)(=O)N2CCCC3(CCCN3S(C)(=O)=O)C2)cc1` (stereo not drawn): 108.3%.
The same measure for `CCN1CCN(c2ccc(C(=O)NCCn3ccnc3)cc2F)CC1`: -30.24%; for `Cc1n[nH]c(C)c1CNC(=O)N(Cc1ccccc1)CC(C)(C)O`: -20.3%.
On to `O=S(=O)(C1CC1)N1CCn2c(Cn3cncn3)cnc2C1`, for which the “Percent Effect” value is 13.19%.
For the molecule `O=C(c1cnccn1)N1CCC2(CCCN(Cc3ccoc3)C2)C1` (stereo not drawn), the “Percent Effect” value is 7.611%.
Consider `CCc1cnc(CN(C)C(=O)NC2CCN(C)C2=O)s1` (stereo not drawn), for which the “Percent Effect” value was 1.007%.
For `CC(C)Nc1nc2c(s1)C(=O)CN(CC1CC1)C2` the value was 101.7%.
For `COCC1CCCN(CCCc2cccc(OC)c2)C1` (stereo not drawn) the value was 6.457%.
For `Cc1ccc(N2CCN(C(=O)C3CN(C)C(=O)N3)CC2=O)cc1` (stereo not drawn) the value was 99.53%; for `CC(C)N(CC(N)=O)CC(=O)NCCc1c(F)cccc1F`, 4.922%; for `O=C(C[C@H]1[C@H]2CN(C(=O)CO)C[C@@H]12)Nc1cccnc1`, 10.82%.
As to `CCc1cnc(CNc2ccc(C(=O)N3CCCC(C)C3)cc2C)o1` (stereo not drawn), the “Percent Effect” value is 0.007999%.
Turning to `Cc1[nH]c2c(F)cccc2c1CC(=O)N1CCCC(N)CC1` (stereo not drawn), the “Percent Effect” value is -2.417%.
The same measure for `COc1c(F)cc(NC(=O)N2CCC(CSC)C2)cc1F` (stereo not drawn): -4.081%.
For `Cn1cccc1C(=O)N1CC[C@H]2[C@@H]1CCC(=O)N2CC1CC1`, the “Percent Effect” value is -7.905%.
Take `COC[C@@H]1CCCN1C(=O)c1cc(-c2ccc(OC)cc2)n[nH]1`: the “Percent Effect” value was -15.89%.
The same measure for `NC(=O)NCC1CCCCN1C(=O)c1cccc(C(F)(F)F)c1` (stereo not drawn): 3.602%; for `CCOC(=O)NC(CNC(=O)c1ccccn1)CC(C)C` (stereo not drawn): -0.8901%.
Regarding `C1CC(CN2C[C@@H]3C[C@@H](c4nnc(C5CC5)o4)O[C@@H]3C2)C1`, the “Percent Effect” value was 108.7%.
For `CC(NC(=O)Cn1cccn1)c1ccc2c(c1)OCCCO2` (stereo not drawn) the value was -3.831%.
In the case of `COCc1cc(O)nc(C2CCCN(Cc3cccc(Cl)c3Cl)C2)n1` (stereo not drawn), the “Percent Effect” value turned out to be 101.5%.
Turning to `Cc1cc(CN2C[C@H]3CC[C@@H]2CN(Cc2c(C)noc2C)C3)ccc1F`, the “Percent Effect” value stood at -0.5585%.
In the case of `FC(F)(F)CCc1ccnc(N2CCN(CCc3ccncc3)CC2)n1`, the “Percent Effect” value was -22.6%.
The same measure for `CN(C)[C@H]1C[C@@H](Cc2cc(CO)on2)C1(C)C`: 2.334%; for `Cc1cccnc1N1CCN(Cc2cc(O)c3cccc(F)c3n2)CC1`: -4.875%.
The same measure for `CC(=O)NCc1ccc(S(=O)(=O)NC(=O)c2ccc3c(c2)COC3)s1`: -2.938%; for `Cc1nccn1-c1cc(CNC(=O)c2ccccn2)ccn1`: -23.44%; for `CC(C)S(=O)(=O)CCN1CCN(C(C#N)c2ccccc2)CC1` (stereo not drawn): 88.63%.
For `Nc1c(N2CCCC2)ncnc1N1CCOCC1` the value was 108.5%; for `CCC(=O)Nc1cccc(OCC(=O)N(C)Cc2nc(C)c[nH]2)c1`, -12.77%; for `CCCN1CCN(Cc2cc(Cl)cc(Cl)c2)[C@H]2CS(=O)(=O)C[C@H]21`, 3.846%.
On to `Cc1ccccc1C(CC(=O)NCC(N)=O)c1ccccc1` (stereo not drawn), for which the “Percent Effect” value is given as -4.865%.
